# Assay results: PubChem BioAssay AID1159580 (chemical genetic matrix, 2015)
# Values joined by “and” are separate entries in the source; they are usually repeats but may differ in a detail not shown here. Identical values can stand only once. Among all 5,500 compounds or so, about 2,000 (36%) were called active. Roughly 18% stayed inconclusive and do not appear here. This is one part of the list. A number with no mark means an inactive call. No stated cut-off is given here; in the data, active means normalized growth mostly below about 0.91 (no sharp cut-off); inconclusive means no clear call, values can overlap the other calls; inactive means mostly above about 0.92.
# Experiment: chemical genetic growth profiling, strain panel (AID 1159580);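 further: tested at 20 µM; growth read once vehicle control cultures reached saturation at 30 °C; 1 = growth at the plate median or of vehicle wells; lower values mean less growth of the strain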
# Conditions: S. cerevisiae deletion strains, growth OD
smiles,measurement,setting,value
COC(=O)Nc1nc2ccc(Sc3ccccc3)cc2[nH]1,normalized growth,"locus YAL013W, strain DEP1, hits give low values",1
same,normalized growth,"locus YAL021C, strain ccr4, hits give low values",1.01
same,normalized growth,"locus YAL026C, strain drs2, hits give low values",1
same,normalized growth,"locus YAL030W, strain snc1, hits give low values",0.986
same,normalized growth,"locus YBL061C, strain skt5, hits give low values",0.986
same,normalized growth,"locus YBR009C, strain hhf1, hits give low values",0.993
same,normalized growth,"locus YBR021W, strain FUR4, hits give low values",1.02
same,normalized growth,"locus YBR023C, strain chs3, hits give low values",0.989
same,normalized growth,"locus YBR171W, strain sec66, hits give low values",0.987
same,normalized growth,"locus YBR229C, strain ROT2, hits give low values",0.997
same,normalized growth,"locus YBR231C, strain swc5, hits give low values",0.753 (active)
same,normalized growth,"locus YBR279W, strain paf1, hits give low values",0.985
same,normalized growth,"locus YCL011C, strain gbp2, hits give low values",0.991
same,normalized growth,"locus YCL016C, strain dcc1, hits give low values",1
same,normalized growth,"locus YCL029C, strain bik1, hits give low values",0.826 (active)
same,normalized growth,"locus YCL061C, strain MRC1, hits give low values",1.01
same,normalized growth,"locus YCL069W, strain vba3, hits give low values",0.99
same,normalized growth,"locus YCR088W, strain abp1, hits give low values",0.996
same,normalized growth,"locus YDL005C, strain med2, hits give low values",0.987
same,normalized growth,"locus YDL035C, strain GPR1, hits give low values",0.98
same,normalized growth,"locus YDL040C, strain nat1, hits give low values",1.01
same,normalized growth,"locus YDL074C, strain BRE1, hits give low values",0.994
same,normalized growth,"locus YDL101C, strain DUN1, hits give low values",1.02
same,normalized growth,"locus YDL134C, strain PPH21, hits give low values",1.01
same,normalized growth,"locus YDL185W, strain tfp1, hits give low values",0.986
same,normalized growth,"locus YDL192W, strain arf1, hits give low values",1
same,normalized growth,"locus YDR001C, strain nth1, hits give low values",0.996
same,normalized growth,"locus YDR069C, strain doa4, hits give low values",0.984
same,normalized growth,"locus YDR101C, strain arx1, hits give low values",0.99
same,normalized growth,"locus YDR137W, strain rgp1, hits give low values",0.965
same,normalized growth,"locus YDR150W, strain NUM1, hits give low values",0.975
same,normalized growth,"locus YDR159W, strain sac3, hits give low values",0.99
same,normalized growth,"locus YDR162C, strain NBP2, hits give low values",1
same,normalized growth,"locus YDR195W, strain ref2",1.04
same,normalized growth,"locus YDR297W, strain sur2, hits give low values",0.97
same,normalized growth,"locus YDR318W, strain mcm21, hits give low values",1.01
same,normalized growth,"locus YDR334W, strain swr1, hits give low values",0.788 (active)
same,normalized growth,"locus YDR335W, strain msn5, hits give low values",1
same,normalized growth,"locus YDR388W, hits give low values",1
same,normalized growth,"locus YDR392W, strain spt3, hits give low values",0.993
same,normalized growth,"locus YDR502C, strain sam2, hits give low values",0.98
same,normalized growth,"locus YEL003W, strain gim4, hits give low values",0.206 (active)
same,normalized growth,"locus YEL037C, strain rad23, hits give low values",1
same,normalized growth,"locus YEL061C, strain CIN8 (second series), hits give low values",0.999
same,normalized growth,"locus YEL061C, strain CIN8, hits give low values",0.995
same,normalized growth,"locus YER015W, strain faa2, hits give low values",0.988
same,normalized growth,"locus YER016W, strain bim1, hits give low values",0.985
same,normalized growth,"locus YER110C, hits give low values",0.995
same,normalized growth,"locus YER111C, strain swi4, hits give low values",0.992
same,normalized growth,"locus YER155C, strain BEM2 (second series), hits give low values",0.978
same,normalized growth,"locus YER155C, strain BEM2, hits give low values",1
same,normalized growth,"locus YER167W, strain BCK2, hits give low values",0.991
same,normalized growth,"locus YFR010W, strain ubp6, hits give low values",0.995
same,normalized growth,"locus YGL078C, strain dbp3, hits give low values",0.99
same,normalized growth,"locus YGL086W, strain mad1, hits give low values",0.955
same,normalized growth,"locus YGL167C, strain pmr1, hits give low values",0.98
same,normalized growth,"locus YGL173C, strain kem1, hits give low values",0.991
same,normalized growth,"locus YGL227W, strain vid30, hits give low values",0.993
same,normalized growth,"locus YGL240W, strain doc1, hits give low values",0.987
same,normalized growth,"locus YGL248W, strain PDE1, hits give low values",1
same,normalized growth,"locus YGL253W, strain hxk2, hits give low values",1
same,normalized growth,"locus YGR078C, strain PAC10, hits give low values",0.0823 (active)
same,normalized growth,"locus YGR135W, strain pre9, hits give low values",0.99
same,normalized growth,"locus YGR229C, strain SMI1, hits give low values",0.941
same,normalized growth,"locus YGR252W, strain gcn5, hits give low values",0.895
same,normalized growth,"locus YHR013C, strain ard1, hits give low values",0.969
same,normalized growth,"locus YHR027C, strain rpn1, hits give low values",0.998
same,normalized growth,"locus YHR030C, strain SLT2, hits give low values",0.995 and 0.963
same,normalized growth,"locus YHR079C, strain IRE1 (second series), hits give low values",1.01
same,normalized growth,"locus YHR079C, strain IRE1, hits give low values",0.964
same,normalized growth,"locus YHR094C, strain hxt1, hits give low values",1
same,normalized growth,"locus YHR129C, strain ARP1, hits give low values",1.01
same,normalized growth,"locus YHR142W, strain chs7, hits give low values",0.989
same,normalized growth,"locus YHR200W, strain rpn10, hits give low values",0.984
same,normalized growth,"locus YIL066C, strain RNR3, hits give low values",0.997
same,normalized growth,"locus YIL073C, strain SPO22, hits give low values",0.998
same,normalized growth,"locus YIL125W, strain kgd1, hits give low values",0.99
same,normalized growth,"locus YIR030C, strain dcg1, hits give low values",1
same,normalized growth,"locus YJL092W, strain hpr5, hits give low values",1
same,normalized growth,"locus YJL095W, strain BCK1 (second series), hits give low values",0.985
same,normalized growth,"locus YJL095W, strain BCK1, hits give low values",1.03 and 0.949
same,normalized growth,"locus YJL115W, strain asf1, hits give low values",1.01
same,normalized growth,"locus YJL129C, strain trk1, hits give low values",0.976
same,normalized growth,"locus YJL134W, strain LCB3, hits give low values",1
same,normalized growth,"locus YJL154C, strain vps35, hits give low values",0.993
same,normalized growth,"locus YJL164C, strain tpk1, hits give low values",1
same,normalized growth,"locus YJL166W, strain qcr8, hits give low values",0.972
same,normalized growth,"locus YJL168C, strain set2, hits give low values",1
same,normalized growth,"locus YJL187C, strain SWE1 (second series), hits give low values",1.01
same,normalized growth,"locus YJR043C, strain POL32, hits give low values",0.988
same,normalized growth,"locus YJR066W, strain TOR1, hits give low values",0.872
